From PubChem BioAssay (NCATS)
Results filed as inconclusive are left out. The source made the active and inactive calls. Calls come from the whole dose curve; as a rule, active = well fitted curve in the direction sought with a large enough effect; inconclusive = small, poorly fitted or top-dose-only effect, or another doubt; inactive = no such curve, though single readings can be large; an effect the other way counts as inactive or inconclusive.

Key:
[1] = Quantitative highthroughput screen to assess conditional lethalithy of P12 Ichikawa cells grown in Human Plasma-Like Medium with dialyzed fetal bovine serum (HPLM+ds) (AID 1963879); details: Potency: viability; note: nearly all actives have a fitted effect of over 35% in size; for viability: series mostly up to about 46 µM
Outline: (§1)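 Each medium arm—HPLM with 10% dialyzed FBS, or RPMI1640 with 5 mM glucose and 10% untreated or dialyzed FBS—was screened against an 11-point, 3-fold compound titration for 48 h at 37 °C, with CellTiter-Glo luminescence as endpoint.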

[2] = Quantitative highthroughput screen to assess conditional lethalithy of P12 Ichikawa cells grown in RPMI1640 with dialyzed fetal bovine serum (RPMI+ds) (AID 1963880); details: Potency: P12-Ichikawa viability; note: nearly all actives have a fitted effect of over 35% in size;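 for viability: 100% = DMSO wells and 0% = empty wells on each plate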
Outline: as §1

[3] = Quantitative highthroughput screen to assess conditional lethalithy of P12 Ichikawa cells grown in RPMI1640 with untreated serum (RPMI+s) (AID 1963881); details: Potency: viability; note: nearly all actives have a fitted effect of over 35% in size;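 for viability: series mostly up to about 46 µM; 100% = DMSO wells and 0% = empty wells without cells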
Outline: as §1

[4] = Quantitative highthroughput screen to assess conditional lethalithy of SEM cells grown in Human Plasma-Like Medium with dialyzed fetal bovine serum (HPLM+ds) (AID 1963882); note: nearly all actives have a fitted effect of over 35% in size; for viability: series mostly up to about 46 µM
Outline: as §1

[5] = Quantitative highthroughput screen to assess conditional lethalithy of SEM cells grown in RPMI1640 with unreated serum (RPMI+s) (AID 1963883); note: nearly all actives have a fitted effect of over 35% in size;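 for viability: 100% = DMSO wells and 0% = empty wells without cells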
Outline: as §1

[6] = Quantitative highthroughput screen to assess conditional lethalithy of SEM cells grown in RPMI1640 with dialyzed fetal bovine serum (RPMI+ds) (AID 1963884); note: nearly all actives have a fitted effect of over 35% in size;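 for viability: series mostly up to about 46 µM; 100% = DMSO control wells and 0% = empty wells without cells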
Outline: as §1

[7] = Cellular viability qHTS for adrenocortical cancer (ACC) cell line SW-13 (AID 1963989); details: SW-13 ACC cells viability, CellTiter-Glo, 48 h; activity (max response): active compounds read low; note: nearly all actives have a fitted effect of over 65% in size;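 for activity (max response): cells grown in serum-free medium with ITS supplement; % is set by controls: 0 for no effect and ±100 for the full control effect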
Outline: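 Compound titrations (up to 46 uM final, in DMSO) were applied to SW-13 cells for 48 h at 37C/5% CO2. Reading used CellTiter-Glo after 20 min at room temperature; fitted curves yielded IC50 and efficacy.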

[8] = Cellular viability qHTS for adrenocortical cancer (ACC) cell line NCI-H295R (AID 1963990); note: nearly all actives have a fitted effect of over 60% in size
Outline: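 Readout: CellTiter-Glo luminescence, 20 min RT. Exposure: 48 h, 37C/5% CO2. Cells: NCI-H295R, ITS-DMEM serum-free. Range: up to 46 uM. Analysis: 4PL fit, IC50 plus efficacy.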

[9] = Quantitative highthroughput screen to assess conditional lethalithy of NOMO1 cells grown in Human Plasma-Like Medium with dialyzed fetal bovine serum (HPLM+ds) (AID 1963878); note: nearly all actives have a fitted effect of over 35% in size;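 for viability: 100% = DMSO wells and 0% = empty wells on each plate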
Outline: as §1
Potency is the fitted concentration of half-maximal effect.

CN[C@H]1[C@@H](O[C@@H]2[C@H](O[C@@H]3[C@@H](O)[C@@H](O)[C@@H](N=C(N)N)[C@@H](O)[C@@H]3N=C(N)N)O[C@H](C)[C@@]2(O)C=O)O[C@@H](CO)[C@@H](O)[C@H]1O
inactive: Potency [1] | Potency [2] | Potency [3] | Potency [4] | Potency [5] | Potency [6]

COc1cc2nc(N(C)CCCNC(=O)C3CCCO3)nc(N)c2cc1OC (stereo unspecified)
inactive: Potency [1] | Potency [2] | Potency [3] | Potency [4] | Potency [5] | Potency [6] | activity (max response) [7] -10.5% | Potency [8]

CO[C@@H]1[C@@H](O)[C@H](O)[C@@H](n2c3c(Cl)cccc3c3c4c(c5c6cccc(Cl)c6[nH]c5c32)C(=O)NC4=O)O[C@@H]1CO
active: Potency [1] 0.296 µM | Potency [2] 0.264 µM | Potency [3] 0.235 µM | Potency [4] 0.59 µM | Potency [5] 0.235 µM | Potency [6] 0.469 µM

CCCCCCCCCCCC1=C(O)C(=O)C=C(O)C1=O
active: Potency [1] 2.09 µM | Potency [2] 3.32 µM | Potency [3] 2.09 µM
inactive: Potency [4] | Potency [5] | activity (max response) [7] -2.06%

CON(C)C(=O)N1N=C(c2cc(F)ccc2F)S[C@]1(CCCN)c1ccccc1
inactive: Potency [9] | Potency [2] | Potency [3] | Potency [4] | Potency [5] | Potency [6]

Cc1nnc(C(C)C)n1C1C[C@H]2CC[C@@H](C1)N2CC[C@H](NC(=O)C1CCC(F)(F)CC1)c1ccccc1 (stereo partly specified)
active: Potency [1] 16.6 µM

CC(C)[N+]1(C)[C@@H]2CC[C@H]1CC(OC(=O)C(CO)c1ccccc1)C2 (stereo partly specified)
active: Potency [9] 13.2 µM | Potency [4] 9.35 µM

O=C(O)c1c(Cl)c(Cl)c(Cl)c(Cl)c1-c1c2cc(I)c(=O)c(I)c-2oc2c(I)c(O)c(I)cc12
inactive: Potency [9]
active: Potency [1] 8.33 µM | Potency [7] 12.6 µM | Potency [8] 14.1 µM

COc1ccc(-c2oc3cc(OC)ccc3c2C(=O)c2ccc(C#N)cc2)cc1
active: Potency [1] 1.87 µM | Potency [2] 2.96 µM | Potency [3] 1.32 µM
inactive: Potency [4] | Potency [5]

CC1=C(C(=O)Nc2cc3cn[nH]c3cc2F)C(c2ccc(C(F)(F)F)cc2)CC(=O)N1 (stereo unspecified)
active: Potency [9] 11.8 µM | Potency [3] 10.5 µM
inactive: Potency [8]

COc1cc2c(Nc3ccc(Cl)c(Cl)c3F)ncnc2cc1OCC1C[C@@H]2CN(C)C[C@H]2C1
active: Potency [1] 11.8 µM | Potency [2] 16.6 µM | Potency [3] 13.2 µM | Potency [4] 10.5 µM | Potency [5] 2.64 µM | Potency [6] 11.8 µM

CNC(=O)c1ccc(N2C(=S)N(c3cnc(C#N)c(C(F)(F)F)c3)C(=O)C23CCC3)cc1F
inactive: Potency [1] | Potency [2] | Potency [3] | Potency [4] | Potency [5] | Potency [6] | activity (max response) [7] 4.43%

C=CCc1ccc(O)c(-c2ccc(O)c(CC=C)c2)c1
active: Potency [1] 0.132 µM | Potency [2] 0.526 µM | Potency [3] 1.05 µM

O=C(O)C[C@H](O)C[C@H](O)C=Cc1c(C2CC2)nc2ccccc2c1-c1ccc(F)cc1
active: Potency [9] 20.9 µM | Potency [2] 4.18 µM | Potency [3] 3.72 µM | Potency [5] 11.8 µM

CCC[C@H](NC(=O)C(C#N)=Cc1cccc(Br)n1)c1ccccc1
active: Potency [9] 20.9 µM | Potency [2] 26.4 µM

CC(C)n1c(C=C[C@H](O)C[C@H](O)CC(=O)O)c(-c2ccc(F)cc2)c2ccccc21
active: Potency [1] 5.9 µM | Potency [2] 4.69 µM | Potency [3] 4.69 µM

COc1ccc(S(=O)(=O)Nc2cc(-c3c(O)ccc4ccccc34)c(O)c3ccccc23)cc1
active: Potency [9] 20.9 µM | Potency [1] 16.6 µM | Potency [4] 14.8 µM | Potency [5] 7.43 µM | Potency [6] 14.8 µM | Potency [8] 28.2 µM

Cc1[nH]c(C=C2C(=O)Nc3ccccc32)c(C)c1CCC(=O)O
active: Potency [1] 9.35 µM | Potency [2] 18.7 µM | Potency [3] 13.2 µM

C=CC[C@@H]1C=C(C)C[C@H](C)C[C@H](OC)[C@H]2O[C@@](O)(C(=O)C(=O)N3CCCC[C@H]3C(=O)O[C@H](C(C)=C[C@@H]3CC[C@H](O)[C@H](OC)C3)[C@@H](C)[C@@H](O)CC1=O)[C@@H](C)C[C@@H]2OC
active: Potency [9] 4.18 µM | Potency [2] 6.62 µM | Potency [3] 6.62 µM | Potency [4] 3.32 µM | Potency [5] 1.48 µM

O=c1[nH]c(=O)n([C@H]2C[C@@H](O)[C@@H](CO)O2)cc1I
inactive: Potency [2]
active: Potency [9] 11.8 µM | Potency [4] 7.43 µM

CCC(=O)NC[C@H](Cc1ccc(OCCc2nc(-c3ccccc3)oc2C)cc1)NC(C)=CC(=O)c1ccc(C(F)(F)F)cc1
active: Potency [1] 10.5 µM | Potency [2] 16.6 µM | Potency [3] 16.6 µM

COc1cc2c(NC3CCN(C(C)C)CC3)nc(C3CCCCC3)nc2cc1OCCCN1CCCC1
active: Potency [9] 23.5 µM | Potency [2] 20.9 µM | Potency [3] 23.5 µM | Potency [4] 16.6 µM | Potency [5] 26.4 µM | Potency [7] 17.8 µM | Potency [8] 12.6 µM

O=C(O)C1=NC(C(=O)O)CC(C=CN2c3cc(O)c(OC4OC(CO)C(O)C(O)C4O)cc3CC2C(=O)O)=C1 (stereo unspecified)
inactive: Potency [9] | Potency [2] | Potency [4] | Potency [5] | Potency [6]

Cc1cc(OCCCS(C)(=O)=O)cc(C)c1-c1cccc(COc2ccc3c(c2)OC[C@H]3CC(=O)O)c1
inactive: Potency [9] | Potency [4]
